Out of some 5,500 compounds screened, about 2,000 (36%) were called active. Inconclusive results (about 18%) are left out. No stated cut-off is given here; in the data, active means normalized growth mostly below about 0.91 (no sharp cut-off); inconclusive means no clear call, values can overlap the other calls; inactive means mostly above about 0.92. This is one part of the list.
Experiment: chemical genetic growth profiling, strain panel (AID 1159580);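 further: tested at 20 µM; growth read once vehicle control cultures reached saturation at 30 °C; 1 = growth at the plate median or of vehicle wells; lower values mean less growth of the strain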
Settings: growth OD

Measured: normalized growth

COc1cc(C(=O)O)c(O)c2c1OCO2
inactive: S. cerevisiae deletion strains, locus YAL013W, strain DEP1, hits give low values 1.01 | S. cerevisiae deletion strains, locus YBR021W, strain FUR4, hits give low values 0.999 | S. cerevisiae deletion strains, locus YBR229C, strain ROT2, hits give low values 0.999 | S. cerevisiae deletion strains, locus YCL029C, strain bik1, hits give low values 0.995 | S. cerevisiae deletion strains, locus YDL035C, strain GPR1, hits give low values 1.02 | S. cerevisiae deletion strains, locus YDL074C, strain BRE1, hits give low values 1.05 | S. cerevisiae deletion strains, locus YDL101C, strain DUN1, hits give low values 1.01 | S. cerevisiae deletion strains, locus YDL134C, strain PPH21, hits give low values 1.01 | S. cerevisiae deletion strains, locus YDL185W, strain tfp1, hits give low values 1 | S. cerevisiae deletion strains, locus YDL192W, strain arf1, hits give low values 1 | S. cerevisiae deletion strains, locus YDR101C, strain arx1, hits give low values 0.989 | S. cerevisiae deletion strains, locus YDR150W, strain NUM1, hits give low values 1.01 | S. cerevisiae deletion strains, locus YDR162C, strain NBP2, hits give low values 1.02 | S. cerevisiae deletion strains, locus YDR318W, strain mcm21, hits give low values 1 | S. cerevisiae deletion strains, locus YDR388W, hits give low values 1 | S. cerevisiae deletion strains, locus YDR502C, strain sam2, hits give low values 0.999 | S. cerevisiae deletion strains, locus YEL061C, strain CIN8, hits give low values 1 | S. cerevisiae deletion strains, locus YER110C, hits give low values 1 | S. cerevisiae deletion strains, locus YER155C, strain BEM2, hits give low values 1 | S. cerevisiae deletion strains, locus YER167W, strain BCK2, hits give low values 1.01 | S. cerevisiae deletion strains, locus YGL078C, strain dbp3, hits give low values 1.01 | S. cerevisiae deletion strains, locus YGL086W, strain mad1, hits give low values 1 | S. cerevisiae deletion strains, locus YGL248W, strain PDE1, hits give low values 1.01 | S. cerevisiae deletion strains, locus YGR078C, strain PAC10, hits give low values 1.03 | S. cerevisiae deletion strains, locus YGR135W, strain pre9, hits give low values 0.996 | S. cerevisiae deletion strains, locus YGR229C, strain SMI1, hits give low values 1.02 | S. cerevisiae deletion strains, locus YGR252W, strain gcn5, hits give low values 1.02 | S. cerevisiae deletion strains, locus YHR030C, strain SLT2, hits give low values 1.01 | S. cerevisiae deletion strains, locus YHR079C, strain IRE1 (second series), hits give low values 1 | S. cerevisiae deletion strains, locus YHR094C, strain hxt1, hits give low values 1 | S. cerevisiae deletion strains, locus YHR129C, strain ARP1, hits give low values 1.01 | S. cerevisiae deletion strains, locus YHR200W, strain rpn10, hits give low values 1.01 | S. cerevisiae deletion strains, locus YIL066C, strain RNR3, hits give low values 1.02 | S. cerevisiae deletion strains, locus YIL073C, strain SPO22, hits give low values 1.02 | S. cerevisiae deletion strains, locus YIL125W, strain kgd1, hits give low values 1 | S. cerevisiae deletion strains, locus YIR030C, strain dcg1, hits give low values 1 | S. cerevisiae deletion strains, locus YJL095W, strain BCK1, hits give low values 1.01 | S. cerevisiae deletion strains, locus YJL134W, strain LCB3, hits give low values 1 | S. cerevisiae deletion strains, locus YJL168C, strain set2, hits give low values 1 | S. cerevisiae deletion strains, locus YJL187C, strain SWE1 (second series), hits give low values 1.01 | S. cerevisiae deletion strains, locus YJR043C, strain POL32, hits give low values 1.02 | S. cerevisiae deletion strains, locus YJR075W, strain HOC1, hits give low values 1 | S. cerevisiae deletion strains, locus YKL009W, strain mrt4, hits give low values 1.01 | S. cerevisiae deletion strains, locus YKL068W, hits give low values 1.01 | S. cerevisiae deletion strains, locus YKL085W, strain MDH1 (second series), hits give low values 1 | S. cerevisiae deletion strains, locus YKL085W, strain MDH1, hits give low values 1 | S. cerevisiae deletion strains, locus YKL190W, strain CNB1, hits give low values 1.01 | S. cerevisiae deletion strains, locus YKR001C, strain vps1, hits give low values 1.01 | S. cerevisiae deletion strains, locus YLR039C, strain RIC1, hits give low values 1.04 | S. cerevisiae deletion strains, locus YLR058C, strain SHM2, hits give low values 1.01 | S. cerevisiae deletion strains, locus YLR102C, strain apc9, hits give low values 1 | S. cerevisiae deletion strains, locus YLR262C, strain YPT6, hits give low values 1.03 | S. cerevisiae deletion strains, locus YLR268W, strain sec22, hits give low values 1 | S. cerevisiae deletion strains, locus YLR330W, strain CHS5, hits give low values 1.01 | S. cerevisiae deletion strains, locus YLR342W, strain FKS1 (second series), hits give low values 1.01 | S. cerevisiae deletion strains, locus YLR371W, strain rom2, hits give low values 1.02 | S. cerevisiae deletion strains, locus YLR418C, strain cdc73, hits give low values 1 | S. cerevisiae deletion strains, locus YML016C, strain PPZ1, hits give low values 1.01 | S. cerevisiae deletion strains, locus YML032C, strain rad52, hits give low values 1.02 | S. cerevisiae deletion strains, locus YML124C, strain tub3, hits give low values 0.998 | S. cerevisiae deletion strains, locus YMR078C, strain ctf18, hits give low values 1 | S. cerevisiae deletion strains, locus YMR223W, strain ubp8, hits give low values 1.01 | S. cerevisiae deletion strains, locus YMR263W, strain SAP30, hits give low values 1.02 | S. cerevisiae deletion strains, locus YMR307W, strain GAS1, hits give low values 0.961 | S. cerevisiae deletion strains, locus YNL067W, strain RPL9B, hits give low values 1.01 | S. cerevisiae deletion strains, locus YNL128W, strain TEP1, hits give low values 1.02 | S. cerevisiae deletion strains, locus YNL153C, strain GIM3, hits give low values 1.02 | S. cerevisiae deletion strains, locus YNL233W, strain BNI4, hits give low values 1.01 | S. cerevisiae deletion strains, locus YNL250W, strain rad50, hits give low values 1.01 | S. cerevisiae deletion strains, locus YNL271C, strain bni1, hits give low values 1.01 | S. cerevisiae deletion strains, locus YNL298W, strain CLA4, hits give low values 1.01 | S. cerevisiae deletion strains, locus YNL307C, strain MCK1, hits give low values 1.01 | S. cerevisiae deletion strains, locus YNL322C, strain KRE1, hits give low values 1.01 | S. cerevisiae deletion strains, locus YNR052C, strain pop2, hits give low values 1.01 | S. cerevisiae deletion strains, locus YOL006C, strain TOP1, hits give low values 0.995 | S. cerevisiae deletion strains, locus YOL012C, strain htz1 1.11 | S. cerevisiae deletion strains, locus YOL147C, strain pex11, hits give low values 0.998 | S. cerevisiae deletion strains, locus YOR061W, strain CKA2, hits give low values 1.01 | S. cerevisiae deletion strains, locus YOR069W, strain VPS5, hits give low values 1.01 | S. cerevisiae deletion strains, locus YOR136W, strain idh2, hits give low values 1 | S. cerevisiae deletion strains, locus YOR144C, strain elg1, hits give low values 0.997 | S. cerevisiae deletion strains, locus YOR184W, strain ser1, hits give low values 1.01 | S. cerevisiae deletion strains, locus YOR316C, strain cot1, hits give low values 1.01 | S. cerevisiae deletion strains, locus YPL055C, strain LGE1, hits give low values 1.04 | S. cerevisiae deletion strains, locus YPL241C, strain CIN2, hits give low values 1.01 | S. cerevisiae deletion strains, locus YPR119W, strain clb2, hits give low values 0.997 | S. cerevisiae deletion strains, locus YPR141C, strain kar3, hits give low values 1.01 | S. cerevisiae deletion strains, locus YPR163C, strain tif3, hits give low values 1 | S. cerevisiae deletion strains, locus YPR167C, strain met16, hits give low values 1.01 | S. cerevisiae deletion strains, strain wtn01, hits give low values 0.982 | S. cerevisiae strains, strain wild type, hits give low values 1.02

— PubChem BioAssay AID1159580 (chemical genetic matrix, 2015)
